# Source: publication PMC7862700, “An all-to-all approach to the identification of sequence-specific readers for epigenetic DNA modifications on cytosine”
# Experiments:
# Assay in all cases: DAPPL (digital affinity profiling via proximity ligation, sequencing); 10 mM Tris-HCl pH 7.5, 50 mM NaCl, 1 mM DTT, 4% glycerol, room temperature, 30 min; GST-TFs on glutathione beads, 16-mer random dsDNA library, 0.1% formaldehyde crosslink after washing; high values mean tight binding
# [1] = target: T1, FLI1 (Homo sapiens, UniProt Q01543 1-452); details: protein: recombinant; tags: N-terminal GST; dsDNA, one strand shown
# T1 sequence: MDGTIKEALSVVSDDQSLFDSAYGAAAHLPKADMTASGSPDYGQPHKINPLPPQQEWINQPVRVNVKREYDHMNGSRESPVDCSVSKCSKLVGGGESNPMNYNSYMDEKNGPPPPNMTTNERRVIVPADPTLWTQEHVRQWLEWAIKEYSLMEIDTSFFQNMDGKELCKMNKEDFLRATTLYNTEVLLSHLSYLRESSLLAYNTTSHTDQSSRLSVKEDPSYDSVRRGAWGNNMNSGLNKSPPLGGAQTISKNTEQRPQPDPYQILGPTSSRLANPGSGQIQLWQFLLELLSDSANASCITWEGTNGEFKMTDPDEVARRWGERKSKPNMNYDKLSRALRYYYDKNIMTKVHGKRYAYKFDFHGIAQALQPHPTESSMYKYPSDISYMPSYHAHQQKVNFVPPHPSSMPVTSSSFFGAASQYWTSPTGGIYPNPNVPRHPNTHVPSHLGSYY
# Summary of the method: (§1)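 Binding signal is each hexamer's read frequency for a factor divided by its frequency in the tag-only sample. The factors were GST-fused human transcription factors from yeast, captured on glutathione beads, DNA-barcoded and pooled with that sample. Pools were incubated with 200 nmole of a random double-stranded 16-mer DNA library in Tris/NaCl/DTT/glycerol buffer at room temperature for 30 min, then washed, crosslinked with 0.1% formaldehyde, proximity-ligated with BsaI/T4 ligase (1 h, 37 °C), PCR-amplified and sequenced on an Illumina NextSeq500.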
# [2] = target: T2, ELK1 (Homo sapiens, UniProt P19419 1-428); details: protein: recombinant; tags: N-terminal GST; dsDNA, one strand shown
# T2 sequence: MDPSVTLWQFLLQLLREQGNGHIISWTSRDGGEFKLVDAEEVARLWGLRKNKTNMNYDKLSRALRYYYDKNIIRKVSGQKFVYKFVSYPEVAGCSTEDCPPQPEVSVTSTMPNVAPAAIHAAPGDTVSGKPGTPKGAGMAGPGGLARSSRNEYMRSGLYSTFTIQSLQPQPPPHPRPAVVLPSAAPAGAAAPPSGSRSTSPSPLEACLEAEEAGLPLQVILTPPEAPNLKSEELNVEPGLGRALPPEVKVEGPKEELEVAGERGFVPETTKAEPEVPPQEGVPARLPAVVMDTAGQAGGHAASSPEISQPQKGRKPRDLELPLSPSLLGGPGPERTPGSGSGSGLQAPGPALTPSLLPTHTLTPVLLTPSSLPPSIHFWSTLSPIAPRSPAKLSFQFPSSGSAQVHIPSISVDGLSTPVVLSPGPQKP
# Summary of the method: as §1
# [3] = target: T3, GABPA (Homo sapiens, UniProt Q06546 1-454); details: protein: recombinant; tags: N-terminal GST; dsDNA, one strand shown
# T3 sequence: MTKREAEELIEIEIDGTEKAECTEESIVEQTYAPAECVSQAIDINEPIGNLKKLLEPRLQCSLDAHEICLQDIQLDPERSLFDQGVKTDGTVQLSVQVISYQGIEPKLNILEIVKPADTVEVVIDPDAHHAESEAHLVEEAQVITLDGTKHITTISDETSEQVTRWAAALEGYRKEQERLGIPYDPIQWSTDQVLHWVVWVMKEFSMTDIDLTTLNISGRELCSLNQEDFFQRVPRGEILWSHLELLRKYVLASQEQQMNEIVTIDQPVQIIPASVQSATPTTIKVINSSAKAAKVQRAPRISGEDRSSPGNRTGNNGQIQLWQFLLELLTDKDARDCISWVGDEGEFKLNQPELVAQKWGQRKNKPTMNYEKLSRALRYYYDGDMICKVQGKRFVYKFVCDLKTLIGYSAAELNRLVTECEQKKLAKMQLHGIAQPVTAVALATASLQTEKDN
# Summary of the method: as §1
# [4] = target: T4, ERG (Homo sapiens, UniProt P11308 1-479); details: protein: recombinant; tags: N-terminal GST; dsDNA, one strand shown
# T4 sequence: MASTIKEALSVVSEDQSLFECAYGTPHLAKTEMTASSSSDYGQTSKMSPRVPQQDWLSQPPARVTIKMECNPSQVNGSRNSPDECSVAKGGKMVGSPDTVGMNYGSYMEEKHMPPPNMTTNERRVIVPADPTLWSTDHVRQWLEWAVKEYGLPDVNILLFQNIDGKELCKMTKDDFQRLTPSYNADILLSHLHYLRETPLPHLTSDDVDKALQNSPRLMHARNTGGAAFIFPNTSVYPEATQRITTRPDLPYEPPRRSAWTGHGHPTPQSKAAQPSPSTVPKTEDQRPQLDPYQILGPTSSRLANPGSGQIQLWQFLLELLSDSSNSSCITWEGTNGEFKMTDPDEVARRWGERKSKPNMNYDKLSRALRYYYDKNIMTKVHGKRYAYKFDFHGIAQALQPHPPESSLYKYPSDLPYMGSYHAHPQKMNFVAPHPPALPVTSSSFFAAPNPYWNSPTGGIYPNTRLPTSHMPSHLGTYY
# Summary of the method: as §1
# [5] = target: ELF1 (Homo sapiens, UniProt P32519 1-619); details: protein: recombinant; tags: N-terminal GST; dsDNA, one strand shown
# Summary of the method: as §1
# [6] = target: T5, EHF (Homo sapiens, UniProt Q9NZC4 1-300); details: protein: recombinant; tags: N-terminal GST; dsDNA, one strand shown
# T5 sequence: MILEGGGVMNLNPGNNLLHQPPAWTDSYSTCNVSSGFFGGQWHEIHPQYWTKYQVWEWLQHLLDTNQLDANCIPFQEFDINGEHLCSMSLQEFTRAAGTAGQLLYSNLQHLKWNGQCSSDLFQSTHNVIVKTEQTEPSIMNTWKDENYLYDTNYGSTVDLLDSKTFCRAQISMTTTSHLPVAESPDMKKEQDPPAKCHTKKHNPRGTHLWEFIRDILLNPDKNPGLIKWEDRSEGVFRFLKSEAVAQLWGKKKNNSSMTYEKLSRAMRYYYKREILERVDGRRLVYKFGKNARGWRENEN
# Summary of the method: as §1
# [7] = target: SPI1 (Homo sapiens, UniProt P17947 1-270); details: protein: recombinant; tags: N-terminal GST; dsDNA, one strand shown
# Summary of the method: as §1
# [8] = target: SPIB (Homo sapiens, UniProt Q01892 1-262); details: protein: recombinant; tags: N-terminal GST; dsDNA, one strand shown
# Summary of the method: as §1
# [9] = target: T6, ELK3 (Homo sapiens, UniProt P41970 1-407); details: protein: recombinant; tags: N-terminal GST; dsDNA, one strand shown
# T6 sequence: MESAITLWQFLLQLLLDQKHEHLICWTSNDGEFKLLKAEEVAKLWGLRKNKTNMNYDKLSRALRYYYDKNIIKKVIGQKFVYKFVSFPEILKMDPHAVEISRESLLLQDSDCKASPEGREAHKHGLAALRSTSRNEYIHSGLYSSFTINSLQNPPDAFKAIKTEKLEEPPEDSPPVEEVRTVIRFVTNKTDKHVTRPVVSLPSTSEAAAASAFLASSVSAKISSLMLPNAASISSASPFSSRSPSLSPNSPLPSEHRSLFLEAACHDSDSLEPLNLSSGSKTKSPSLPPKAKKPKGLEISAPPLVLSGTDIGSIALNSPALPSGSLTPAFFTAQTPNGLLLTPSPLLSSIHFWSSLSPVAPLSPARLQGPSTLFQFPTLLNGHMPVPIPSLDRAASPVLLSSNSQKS
# Summary of the method: as §1
# [10] = target: T7, FEV (Homo sapiens, UniProt Q99581 1-238); details: protein: recombinant; tags: N-terminal GST; dsDNA, one strand shown
# T7 sequence: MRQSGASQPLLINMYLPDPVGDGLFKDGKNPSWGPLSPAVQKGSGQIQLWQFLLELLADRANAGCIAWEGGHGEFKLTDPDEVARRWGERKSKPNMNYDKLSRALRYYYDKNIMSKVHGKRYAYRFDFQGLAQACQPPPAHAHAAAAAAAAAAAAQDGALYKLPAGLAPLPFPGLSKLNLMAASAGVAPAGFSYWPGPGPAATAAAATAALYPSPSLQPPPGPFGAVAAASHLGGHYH
# Summary of the method: as §1
# [11] = target: ETV5 (Homo sapiens, UniProt P41161 1-510); details: protein: recombinant; tags: N-terminal GST; dsDNA, one strand shown
# Summary of the method: as §1
# [12] = target: HSF1 (Homo sapiens, UniProt Q00613 1-529); details: protein: recombinant; tags: N-terminal GST; chain copies: 3; dsDNA, one strand shown
# Summary of the method: as §1
# [13] = target: T8, SPIC (Homo sapiens, UniProt Q8N5J4 1-248); details: protein: recombinant; tags: N-terminal GST; dsDNA, one strand shown
# T8 sequence: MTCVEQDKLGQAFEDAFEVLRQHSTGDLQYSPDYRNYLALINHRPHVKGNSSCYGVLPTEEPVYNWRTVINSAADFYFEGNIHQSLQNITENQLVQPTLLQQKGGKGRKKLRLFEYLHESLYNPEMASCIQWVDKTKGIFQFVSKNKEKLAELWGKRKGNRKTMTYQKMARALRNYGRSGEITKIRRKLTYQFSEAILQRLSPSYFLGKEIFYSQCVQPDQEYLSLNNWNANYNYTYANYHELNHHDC
# Summary of the method: as §1
# [14] = target: ELF4 (Homo sapiens, UniProt Q99607 1-663); details: protein: recombinant; tags: N-terminal GST; dsDNA, one strand shown
# Summary of the method: as §1
# [15] = target: T9, ELK4 (Homo sapiens, UniProt P28324-2 1-405); details: protein: recombinant; tags: N-terminal GST; dsDNA, one strand shown
# T9 sequence: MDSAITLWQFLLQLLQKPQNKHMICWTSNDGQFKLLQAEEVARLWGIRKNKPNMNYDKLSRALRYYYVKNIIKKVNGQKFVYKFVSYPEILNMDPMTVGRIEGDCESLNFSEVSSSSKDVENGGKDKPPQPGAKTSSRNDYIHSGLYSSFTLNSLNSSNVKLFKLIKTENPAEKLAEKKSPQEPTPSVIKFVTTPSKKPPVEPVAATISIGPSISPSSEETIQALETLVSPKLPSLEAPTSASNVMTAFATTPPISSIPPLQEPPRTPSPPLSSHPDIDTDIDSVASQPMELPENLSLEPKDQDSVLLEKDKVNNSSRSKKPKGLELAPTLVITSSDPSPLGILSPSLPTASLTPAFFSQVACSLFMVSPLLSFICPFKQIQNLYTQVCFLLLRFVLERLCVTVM
# Summary of the method: as §1
# [16] = target: T10, ETV2 (Homo sapiens, UniProt O00321 1-342); details: protein: recombinant; tags: N-terminal GST; dsDNA, one strand shown
# T10 sequence: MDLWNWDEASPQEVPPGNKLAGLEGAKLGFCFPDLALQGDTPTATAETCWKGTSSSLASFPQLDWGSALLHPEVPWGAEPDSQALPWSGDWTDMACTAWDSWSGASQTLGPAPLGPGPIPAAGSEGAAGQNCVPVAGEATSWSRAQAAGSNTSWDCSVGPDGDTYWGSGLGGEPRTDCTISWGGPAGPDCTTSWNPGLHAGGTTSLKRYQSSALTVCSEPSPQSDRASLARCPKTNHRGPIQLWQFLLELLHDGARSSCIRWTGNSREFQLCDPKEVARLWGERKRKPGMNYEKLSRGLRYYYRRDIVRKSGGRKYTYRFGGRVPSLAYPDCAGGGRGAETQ
# Summary of the method: as §1
# [17] = target: T11, ELF3 (Homo sapiens, UniProt P78545 1-371); details: protein: recombinant; tags: N-terminal GST; dsDNA, one strand shown
# T11 sequence: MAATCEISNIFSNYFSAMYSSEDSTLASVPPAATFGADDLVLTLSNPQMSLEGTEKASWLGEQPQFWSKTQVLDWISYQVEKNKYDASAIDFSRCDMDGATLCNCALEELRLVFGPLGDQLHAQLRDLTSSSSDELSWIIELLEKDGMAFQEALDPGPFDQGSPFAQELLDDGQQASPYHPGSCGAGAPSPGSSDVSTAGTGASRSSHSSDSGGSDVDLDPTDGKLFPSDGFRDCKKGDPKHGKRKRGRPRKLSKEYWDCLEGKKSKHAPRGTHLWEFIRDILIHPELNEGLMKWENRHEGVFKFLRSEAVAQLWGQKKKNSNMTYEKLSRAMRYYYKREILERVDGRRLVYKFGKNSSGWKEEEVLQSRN
# Summary of the method: as §1
# [18] = target: CRX (Homo sapiens, UniProt O43186 1-299); details: protein: recombinant; tags: N-terminal GST; dsDNA, one strand shown
# Summary of the method: as §1
# [19] = target: ETV1 (Homo sapiens, UniProt P50549 1-477); details: protein: recombinant; tags: N-terminal GST; dsDNA, one strand shown
# Summary of the method: as §1
# Sequence of ELF4 (Q99607 whole entry): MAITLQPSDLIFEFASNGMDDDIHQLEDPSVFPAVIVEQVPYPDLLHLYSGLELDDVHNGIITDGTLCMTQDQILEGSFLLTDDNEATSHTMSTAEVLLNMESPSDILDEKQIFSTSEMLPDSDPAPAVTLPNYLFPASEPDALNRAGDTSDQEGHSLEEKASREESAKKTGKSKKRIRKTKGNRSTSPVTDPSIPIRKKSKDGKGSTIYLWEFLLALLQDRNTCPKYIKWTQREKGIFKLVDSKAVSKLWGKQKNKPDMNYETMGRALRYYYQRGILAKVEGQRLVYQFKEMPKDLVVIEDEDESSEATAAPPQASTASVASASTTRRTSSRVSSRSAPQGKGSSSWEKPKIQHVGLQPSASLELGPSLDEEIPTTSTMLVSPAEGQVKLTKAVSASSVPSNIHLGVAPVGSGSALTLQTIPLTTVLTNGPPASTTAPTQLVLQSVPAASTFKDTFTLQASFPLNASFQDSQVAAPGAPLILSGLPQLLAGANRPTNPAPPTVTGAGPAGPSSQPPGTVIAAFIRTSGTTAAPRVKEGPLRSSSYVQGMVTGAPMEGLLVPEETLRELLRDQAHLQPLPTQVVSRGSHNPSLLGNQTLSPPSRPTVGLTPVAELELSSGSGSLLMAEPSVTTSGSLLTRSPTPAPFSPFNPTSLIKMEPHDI
# Sequence of ELF1 (P32519 whole entry): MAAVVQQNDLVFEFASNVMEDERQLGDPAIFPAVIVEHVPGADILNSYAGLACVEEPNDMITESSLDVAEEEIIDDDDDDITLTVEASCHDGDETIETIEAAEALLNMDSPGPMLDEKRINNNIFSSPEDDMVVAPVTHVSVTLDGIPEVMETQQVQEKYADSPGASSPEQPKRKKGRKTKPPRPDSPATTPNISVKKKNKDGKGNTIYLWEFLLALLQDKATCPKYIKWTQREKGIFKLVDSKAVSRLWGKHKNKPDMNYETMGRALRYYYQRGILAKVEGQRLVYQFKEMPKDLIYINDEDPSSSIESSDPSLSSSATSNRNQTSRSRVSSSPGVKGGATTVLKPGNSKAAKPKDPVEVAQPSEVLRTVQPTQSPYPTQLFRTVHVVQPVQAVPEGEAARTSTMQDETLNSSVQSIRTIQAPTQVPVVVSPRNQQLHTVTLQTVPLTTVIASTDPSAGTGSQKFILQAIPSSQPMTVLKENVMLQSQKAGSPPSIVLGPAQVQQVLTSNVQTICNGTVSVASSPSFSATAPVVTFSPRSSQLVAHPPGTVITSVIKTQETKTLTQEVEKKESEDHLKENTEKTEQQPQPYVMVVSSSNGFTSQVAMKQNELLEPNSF
# Sequence of ETV5 (P41161 whole entry): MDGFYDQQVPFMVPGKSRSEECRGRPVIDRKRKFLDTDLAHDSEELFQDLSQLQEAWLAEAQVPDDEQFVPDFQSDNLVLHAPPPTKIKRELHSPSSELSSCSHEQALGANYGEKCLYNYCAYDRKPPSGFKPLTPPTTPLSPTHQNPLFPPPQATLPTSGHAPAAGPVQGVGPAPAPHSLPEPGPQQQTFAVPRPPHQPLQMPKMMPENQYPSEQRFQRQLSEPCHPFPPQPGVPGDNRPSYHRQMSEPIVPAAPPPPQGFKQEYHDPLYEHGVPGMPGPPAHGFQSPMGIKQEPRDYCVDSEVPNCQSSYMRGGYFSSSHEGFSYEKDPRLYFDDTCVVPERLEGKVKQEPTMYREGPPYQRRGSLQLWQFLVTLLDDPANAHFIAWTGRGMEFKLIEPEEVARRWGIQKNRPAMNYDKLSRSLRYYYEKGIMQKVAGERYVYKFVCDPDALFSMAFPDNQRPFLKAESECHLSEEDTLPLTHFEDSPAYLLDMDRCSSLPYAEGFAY
# Sequence of ETV1 (P50549 whole entry): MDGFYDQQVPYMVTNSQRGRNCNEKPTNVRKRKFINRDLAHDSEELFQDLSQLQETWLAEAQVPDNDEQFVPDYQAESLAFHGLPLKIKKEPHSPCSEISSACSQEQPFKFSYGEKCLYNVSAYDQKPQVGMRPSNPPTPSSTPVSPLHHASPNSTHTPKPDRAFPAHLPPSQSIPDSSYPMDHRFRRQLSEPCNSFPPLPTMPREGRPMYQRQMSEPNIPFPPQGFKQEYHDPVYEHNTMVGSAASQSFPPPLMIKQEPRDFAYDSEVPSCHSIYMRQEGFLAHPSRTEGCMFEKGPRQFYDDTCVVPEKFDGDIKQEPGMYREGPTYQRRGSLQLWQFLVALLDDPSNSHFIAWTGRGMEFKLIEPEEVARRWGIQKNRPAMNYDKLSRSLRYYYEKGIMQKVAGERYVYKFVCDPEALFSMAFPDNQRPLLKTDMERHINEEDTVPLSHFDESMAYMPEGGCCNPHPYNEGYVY
# Sequence of CRX (O43186 whole entry): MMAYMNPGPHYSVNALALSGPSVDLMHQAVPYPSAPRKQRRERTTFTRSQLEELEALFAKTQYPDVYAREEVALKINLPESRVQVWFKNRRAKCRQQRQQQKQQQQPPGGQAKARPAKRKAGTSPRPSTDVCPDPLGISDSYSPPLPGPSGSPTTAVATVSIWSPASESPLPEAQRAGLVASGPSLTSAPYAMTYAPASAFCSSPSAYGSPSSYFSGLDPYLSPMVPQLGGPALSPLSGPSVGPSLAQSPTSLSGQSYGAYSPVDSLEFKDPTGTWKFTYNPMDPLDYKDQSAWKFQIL
# Sequence of SPIB (Q01892 whole entry): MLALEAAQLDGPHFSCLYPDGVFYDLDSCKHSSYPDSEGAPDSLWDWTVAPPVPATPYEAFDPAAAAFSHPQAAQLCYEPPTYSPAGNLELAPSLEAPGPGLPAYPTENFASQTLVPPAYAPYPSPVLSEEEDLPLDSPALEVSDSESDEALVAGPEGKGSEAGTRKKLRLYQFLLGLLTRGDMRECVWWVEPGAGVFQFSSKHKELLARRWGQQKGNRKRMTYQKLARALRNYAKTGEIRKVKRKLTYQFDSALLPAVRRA
# Sequence of HSF1 (Q00613 whole entry): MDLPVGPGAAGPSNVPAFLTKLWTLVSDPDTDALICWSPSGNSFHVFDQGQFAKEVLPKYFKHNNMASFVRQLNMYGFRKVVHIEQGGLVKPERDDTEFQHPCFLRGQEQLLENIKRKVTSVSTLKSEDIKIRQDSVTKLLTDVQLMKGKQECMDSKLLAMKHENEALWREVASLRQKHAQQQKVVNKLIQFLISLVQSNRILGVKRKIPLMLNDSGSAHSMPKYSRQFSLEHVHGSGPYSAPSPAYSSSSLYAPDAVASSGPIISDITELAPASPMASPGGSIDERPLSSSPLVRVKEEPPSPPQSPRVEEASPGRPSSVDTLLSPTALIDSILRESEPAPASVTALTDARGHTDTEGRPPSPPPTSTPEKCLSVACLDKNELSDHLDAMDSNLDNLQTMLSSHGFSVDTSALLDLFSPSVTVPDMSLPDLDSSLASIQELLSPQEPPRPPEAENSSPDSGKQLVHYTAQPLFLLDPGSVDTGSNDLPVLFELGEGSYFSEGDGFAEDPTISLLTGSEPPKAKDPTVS
sequence,measurement,setting,value
TACCGA,binding signal,[1],"1.26 fold enrichment (6-mer frequency, TF over GST control)"
same,binding signal,[2],"1.1 fold enrichment (6-mer frequency, TF over GST control)"
same,binding signal,[3],"1.13 fold enrichment (6-mer frequency, TF over GST control)"
same,binding signal,[4],"1.07 fold enrichment (6-mer frequency, TF over GST control)"
same,binding signal,[5],"1.17 fold enrichment (6-mer frequency, TF over GST control)"
same,binding signal,[6],"1.1 fold enrichment (6-mer frequency, TF over GST control)"
same,binding signal,[7],"1.12 fold enrichment (6-mer frequency, TF over GST control)"
same,binding signal,[8],"1.16 fold enrichment (6-mer frequency, TF over GST control)"
same,binding signal,[9],"1.12 fold enrichment (6-mer frequency, TF over GST control)"
same,binding signal,[10],"1.11 fold enrichment (6-mer frequency, TF over GST control)"
same,binding signal,[11],"1.14 fold enrichment (6-mer frequency, TF over GST control)"
same,binding signal,[12],"1.21 fold enrichment (6-mer frequency, TF over GST control)"
same,binding signal,[13],"1.2 fold enrichment (6-mer frequency, TF over GST control)"
same,binding signal,[14],"1.18 fold enrichment (6-mer frequency, TF over GST control)"
same,binding signal,[15],"1.12 fold enrichment (6-mer frequency, TF over GST control)"
same,binding signal,[16],"1.04 fold enrichment (6-mer frequency, TF over GST control)"
same,binding signal,[17],"1.3 fold enrichment (6-mer frequency, TF over GST control)"
same,binding signal,[18],"1.33 fold enrichment (6-mer frequency, TF over GST control)"
same,binding signal,[19],"1.24 fold enrichment (6-mer frequency, TF over GST control)"
